Test results as given in PubChem BioAssay AID1159580 (chemical genetic matrix, 2015).
Among all 5,500 compounds or so, about 2,000 (36%) were called active. Inconclusive results (about 18%) are left out. Cut-off read from the data, not from the text of the source: active = normalized growth mostly below about 0.91 (no sharp cut-off); inconclusive = no clear call, values can overlap the other calls; inactive = mostly above about 0.92. The list shows a part of the results.

Assay: chemical genetic growth profiling, strain panel (AID 1159580);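 note: tested at 20 µM; growth read once vehicle control cultures reached saturation at 30 °C; 1 = growth at the plate median or of vehicle wells; lower values mean less growth of the strain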
Conditions: growth OD
[1] = S. cerevisiae deletion strains, locus YAL013W, strain DEP1, stronger effect = lower value
[2] = S. cerevisiae deletion strains, locus YBR229C, strain ROT2, stronger effect = lower value
[3] = S. cerevisiae deletion strains, locus YDL101C, strain DUN1, stronger effect = lower value
[4] = S. cerevisiae deletion strains, locus YDR150W, strain NUM1, stronger effect = lower value
[5] = S. cerevisiae deletion strains, locus YEL061C, strain CIN8, stronger effect = lower value
[6] = S. cerevisiae deletion strains, locus YGR078C, strain PAC10, stronger effect = lower value
[7] = S. cerevisiae deletion strains, locus YHR030C, strain SLT2, stronger effect = lower value
[8] = S. cerevisiae deletion strains, locus YHR087W, strain rtc3, stronger effect = lower value
[9] = S. cerevisiae deletion strains, locus YJR043C, strain POL32, stronger effect = lower value
[10] = S. cerevisiae deletion strains, locus YJR075W, strain HOC1, stronger effect = lower value
[11] = S. cerevisiae deletion strains, locus YKL190W, strain CNB1, stronger effect = lower value
[12] = S. cerevisiae deletion strains, locus YLR039C, strain RIC1, stronger effect = lower value
[13] = S. cerevisiae deletion strains, locus YLR058C, strain SHM2 (second series), stronger effect = lower value
[14] = S. cerevisiae deletion strains, locus YLR085C, strain ARP6, stronger effect = lower value
[15] = S. cerevisiae deletion strains, locus YLR262C, strain YPT6, stronger effect = lower value
[16] = S. cerevisiae deletion strains, locus YML094W, strain GIM5, stronger effect = lower value
[17] = S. cerevisiae deletion strains, locus YMR219W, strain ESC1, stronger effect = lower value
[18] = S. cerevisiae deletion strains, locus YMR263W, strain SAP30, stronger effect = lower value
[19] = S. cerevisiae deletion strains, locus YNL153C, strain GIM3, stronger effect = lower value
[20] = S. cerevisiae deletion strains, locus YNL298W, strain CLA4 (second series), stronger effect = lower value
[21] = S. cerevisiae deletion strains, locus YNL322C, strain KRE1, stronger effect = lower value
[22] = S. cerevisiae deletion strains, locus YNR030W, strain Alg12, stronger effect = lower value
[23] = S. cerevisiae deletion strains, locus YPL055C, strain LGE1, stronger effect = lower value
[24] = S. cerevisiae deletion strains, locus YPL241C, strain CIN2, stronger effect = lower value
[25] = S. cerevisiae deletion strains, locus YPR135W, strain CTF4, stronger effect = lower value

Measured: normalized growth

NC(N)=NC(N)=Nc1ccc2c(c1)OCCO2
inactive: [1] 0.987 | [2] 1.01 | [3] 1.01 | [4] 0.918 | [5] 0.995 | [6] 0.99 | [7] 0.983 | [8] 1.01 | [9] 0.989 | [10] 0.993 | [11] 0.994 | [12] 1 | [13] 0.994 | [14] 0.963 | [15] 0.998 | [16] 1.06 | [17] 0.996 | [18] 0.943 | [19] 1.01 | [20] 0.993 | [21] 1 | [22] 0.995 | S. cerevisiae deletion strains, locus YOL006C, strain TOP1, stronger effect = lower value 1.03 | [23] 0.993 | [24] 0.927 | [25] 1.01 | S. cerevisiae strains, strain wild type, stronger effect = lower value 0.995

NNC(=S)Nc1ccc2c(c1)OCCO2
inactive: [1] 1.01 | [2] 1.01 | [3] 1.01 | S. cerevisiae deletion strains, locus YDL134C, strain PPH21, stronger effect = lower value 1.01 | [4] 0.956 | [5] 0.983 | [6] 0.991 | S. cerevisiae deletion strains, locus YGR229C, strain SMI1, stronger effect = lower value 0.986 | [7] 1.02 | [8] 1.05 | [9] 1 | [10] 1.05 | [11] 0.99 | [12] 0.983 | [13] 1.01 | [14] 0.939 | [15] 1.01 | [16] 0.944 | [17] 1.02 | [18] 0.996 | S. cerevisiae deletion strains, locus YMR307W, strain GAS1, stronger effect = lower value 0.954 | S. cerevisiae deletion strains, locus YNL128W, strain TEP1, stronger effect = lower value 0.976 | [19] 0.994 | [20] 0.992 | [21] 1.02 | [23] 0.967 | [24] 1.1 | [25] 0.823
active: [22] 0.806

CC(C)C[C@@H](CN)CC(=O)O
inactive: S. cerevisiae deletion strains, locus YAL021C, strain ccr4, stronger effect = lower value 1.04 | S. cerevisiae deletion strains, locus YAL026C, strain drs2, stronger effect = lower value 1.03 | S. cerevisiae deletion strains, locus YAL030W, strain snc1, stronger effect = lower value 1.02 | S. cerevisiae deletion strains, locus YBL061C, strain skt5, stronger effect = lower value 1.01 | S. cerevisiae deletion strains, locus YBR009C, strain hhf1, stronger effect = lower value 1 | S. cerevisiae deletion strains, locus YBR023C, strain chs3, stronger effect = lower value 1.02 | S. cerevisiae deletion strains, locus YBR171W, strain sec66, stronger effect = lower value 1.02 | S. cerevisiae deletion strains, locus YBR231C, strain swc5, stronger effect = lower value 0.994 | S. cerevisiae deletion strains, locus YBR279W, strain paf1, stronger effect = lower value 1.02 | S. cerevisiae deletion strains, locus YCL011C, strain gbp2, stronger effect = lower value 1.03 | S. cerevisiae deletion strains, locus YCL016C, strain dcc1, stronger effect = lower value 1.04 | S. cerevisiae deletion strains, locus YCL061C, strain MRC1, stronger effect = lower value 1.02 | S. cerevisiae deletion strains, locus YCL069W, strain vba3, stronger effect = lower value 1.04 | S. cerevisiae deletion strains, locus YCR088W, strain abp1, stronger effect = lower value 1.02 | S. cerevisiae deletion strains, locus YDL005C, strain med2, stronger effect = lower value 1.02 | S. cerevisiae deletion strains, locus YDL040C, strain nat1, stronger effect = lower value 1.01 | S. cerevisiae deletion strains, locus YDR001C, strain nth1, stronger effect = lower value 1.01 | S. cerevisiae deletion strains, locus YDR069C, strain doa4, stronger effect = lower value 1.01 | S. cerevisiae deletion strains, locus YDR137W, strain rgp1, stronger effect = lower value 1.06 | S. cerevisiae deletion strains, locus YDR159W, strain sac3, stronger effect = lower value 0.965 | S. cerevisiae deletion strains, locus YDR195W, strain ref2 0.977 | S. cerevisiae deletion strains, locus YDR297W, strain sur2, stronger effect = lower value 1.01 | S. cerevisiae deletion strains, locus YDR334W, strain swr1, stronger effect = lower value 1.02 | S. cerevisiae deletion strains, locus YDR335W, strain msn5, stronger effect = lower value 1.04 | S. cerevisiae deletion strains, locus YDR392W, strain spt3, stronger effect = lower value 0.954 | S. cerevisiae deletion strains, locus YEL003W, strain gim4, stronger effect = lower value 1.01 | S. cerevisiae deletion strains, locus YEL037C, strain rad23, stronger effect = lower value 1.01 | S. cerevisiae deletion strains, locus YEL061C, strain CIN8 (second series), stronger effect = lower value 1.01 | S. cerevisiae deletion strains, locus YER015W, strain faa2, stronger effect = lower value 1 | S. cerevisiae deletion strains, locus YER016W, strain bim1, stronger effect = lower value 1.04 | S. cerevisiae deletion strains, locus YER111C, strain swi4, stronger effect = lower value 1.02 | S. cerevisiae deletion strains, locus YER155C, strain BEM2 (second series), stronger effect = lower value 1 | S. cerevisiae deletion strains, locus YFR010W, strain ubp6, stronger effect = lower value 1.01 | S. cerevisiae deletion strains, locus YGL167C, strain pmr1, stronger effect = lower value 1.02 | S. cerevisiae deletion strains, locus YGL173C, strain kem1, stronger effect = lower value 1.01 | S. cerevisiae deletion strains, locus YGL227W, strain vid30, stronger effect = lower value 1.01 | S. cerevisiae deletion strains, locus YGL240W, strain doc1, stronger effect = lower value 1 | S. cerevisiae deletion strains, locus YGL253W, strain hxk2, stronger effect = lower value 1.02 | S. cerevisiae deletion strains, locus YHR013C, strain ard1, stronger effect = lower value 1.05 | S. cerevisiae deletion strains, locus YHR027C, strain rpn1, stronger effect = lower value 1.01 | [7] 1.09 | S. cerevisiae deletion strains, locus YHR079C, strain IRE1, stronger effect = lower value 0.981 | S. cerevisiae deletion strains, locus YHR142W, strain chs7, stronger effect = lower value 1.03 | S. cerevisiae deletion strains, locus YJL092W, strain hpr5, stronger effect = lower value 1.01 | S. cerevisiae deletion strains, locus YJL095W, strain BCK1 (second series), stronger effect = lower value 1.02 | S. cerevisiae deletion strains, locus YJL095W, strain BCK1, stronger effect = lower value 0.989 | S. cerevisiae deletion strains, locus YJL115W, strain asf1, stronger effect = lower value 1.03 | S. cerevisiae deletion strains, locus YJL129C, strain trk1, stronger effect = lower value 1.03 | S. cerevisiae deletion strains, locus YJL154C, strain vps35, stronger effect = lower value 1.02 | S. cerevisiae deletion strains, locus YJL164C, strain tpk1, stronger effect = lower value 1 | S. cerevisiae deletion strains, locus YJL166W, strain qcr8, stronger effect = lower value 1.01 | S. cerevisiae deletion strains, locus YJL187C, strain SWE1, stronger effect = lower value 1.01 | S. cerevisiae deletion strains, locus YJR066W, strain TOR1, stronger effect = lower value 0.959 | S. cerevisiae deletion strains, locus YKL160W, strain elf1, stronger effect = lower value 1.04 | S. cerevisiae deletion strains, locus YKR026C, strain gcn3, stronger effect = lower value 1.01 | S. cerevisiae deletion strains, locus YKR091W, strain srl3, stronger effect = lower value 1.01 | S. cerevisiae deletion strains, locus YLL001W, strain dnm1, stronger effect = lower value 0.995 | S. cerevisiae deletion strains, locus YLL026W, stronger effect = lower value 1.01 | S. cerevisiae deletion strains, locus YLL041C, strain sdh2, stronger effect = lower value 1.03 | S. cerevisiae deletion strains, locus YLR027C, strain aat2, stronger effect = lower value 1.02 | S. cerevisiae deletion strains, locus YLR113W, strain HOG1, stronger effect = lower value 0.992 | S. cerevisiae deletion strains, locus YLR221C, strain rsa3, stronger effect = lower value 0.998 | S. cerevisiae deletion strains, locus YLR258W, strain gsy2, stronger effect = lower value 1.04 | S. cerevisiae deletion strains, locus YLR262C, strain YPT6 (second series), stronger effect = lower value 1.02 | S. cerevisiae deletion strains, locus YLR320W, strain mms22, stronger effect = lower value 0.981 | S. cerevisiae deletion strains, locus YLR342W, strain FKS1, stronger effect = lower value 1.04 | S. cerevisiae deletion strains, locus YLR357W, strain rsc2, stronger effect = lower value 0.987 | S. cerevisiae deletion strains, locus YLR370C, strain arc18, stronger effect = lower value 1.03 | S. cerevisiae deletion strains, locus YLR384C, strain iki3, stronger effect = lower value 1.02 | S. cerevisiae deletion strains, locus YML120C, strain ndi1, stronger effect = lower value 1.01 | S. cerevisiae deletion strains, locus YMR058W, strain fet3, stronger effect = lower value 1.02 | S. cerevisiae deletion strains, locus YMR125W, strain sto1, stronger effect = lower value 1.02 | S. cerevisiae deletion strains, locus YMR129W, stronger effect = lower value 1.02 | S. cerevisiae deletion strains, locus YMR205C, strain PFK2, stronger effect = lower value 0.993 | S. cerevisiae deletion strains, locus YMR231W, strain pep5, stronger effect = lower value 1.01 | S. cerevisiae deletion strains, locus YNL071W, strain lat1, stronger effect = lower value 1.02 | S. cerevisiae deletion strains, locus YNL183C, strain NPR1, stronger effect = lower value 0.923 | S. cerevisiae deletion strains, locus YNL209W, strain ssb2, stronger effect = lower value 1.01 | S. cerevisiae deletion strains, locus YNL248C, strain rpa49, stronger effect = lower value 1.01 | S. cerevisiae deletion strains, locus YNL322C, strain KRE1 (second series), stronger effect = lower value 1.02 | S. cerevisiae deletion strains, locus YNR049C, strain mso1, stronger effect = lower value 1.01 | S. cerevisiae deletion strains, locus YOR001W, strain rrp6, stronger effect = lower value 1.01 | S. cerevisiae deletion strains, locus YOR070C, strain gyp1, stronger effect = lower value 1.02 | S. cerevisiae deletion strains, locus YOR080W, strain dia2, stronger effect = lower value 1.03 | S. cerevisiae deletion strains, locus YOR083W, strain WHI5, stronger effect = lower value 0.974 | S. cerevisiae deletion strains, locus YOR106W, strain vam3, stronger effect = lower value 1.03 | S. cerevisiae deletion strains, locus YOR231W, strain MKK1, stronger effect = lower value 0.982 | S. cerevisiae deletion strains, locus YOR265W, strain rbl2, stronger effect = lower value 0.999 | S. cerevisiae deletion strains, locus YOR270C, strain vph1, stronger effect = lower value 1.12 | S. cerevisiae deletion strains, locus YOR290C, strain snf2, stronger effect = lower value 1.06 | S. cerevisiae deletion strains, locus YPL051W, strain arl3, stronger effect = lower value 1.04 | S. cerevisiae deletion strains, locus YPL078C, strain atp4, stronger effect = lower value 1.04 | S. cerevisiae deletion strains, locus YPL106C, strain sse1, stronger effect = lower value 1.02 | S. cerevisiae deletion strains, locus YPL240C, strain hsp82, stronger effect = lower value 1.02 | S. cerevisiae deletion strains, locus YPL256C, strain CLN2, stronger effect = lower value 0.984
